DT40 TDP1 CPT – DT40-hTDP1 cell growth loss with CPT; Potency, µM (series often up to 46.2 µM), most hits filed as inhibitors; chicken DT40 Tdp1-/-;hTDP1 cells + 20 nM CPT, ATP luminescence, 48 h; actives 12% (n = 420,000); further: nearly all actives have a fitted effect of over 55% in size
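Chicken DT40 Tdp1-/- cells stably complemented with human TDP1 were seeded at 400 cells/well in medium containing 20 nM camptothecin, exposed to pin-transferred compounds, and grown at 37 °C for at least 48 hr. Viability was read as ATP luminescence.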
TDP1 cell noCPT – qHTS for Inhibitors of human tyrosyl-DNA phosphodiesterase 1 (TDP1): qHTS in cells in absence of CPT | DT40 Tdp1-/- hTDP1 cells, no CPT, ATP luminescence, 48 h | Potency, µM (titrated, usually from 46.2 µM), usual class: inhibitors | actives 15% (n = 420,000) | AID 686978, 2013; further: nearly all actives have a fitted effect of over 55% in size
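Growth kinetics read by CellTiter-Glo luminescence after ≥48 hr at 37 °C. Cells: DT40 Tdp1-/- stably carrying human TDP1, 400 per well, compound exposure in the absence of CPT (DMSO vehicle).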
LDHA block – LDHA (human) enzyme inhibition; P00338; purified LDHA, NADH/diaphorase-resazurin fluorescence; stronger effect = lower value; activity change, % (values are at about 110 or 230 µM); actives 0.15% (n = 480,000); AID 1347041; in the data active means activity change below about -30%; inconclusive means mostly about -25% to -30%
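LDH5 2 nM; NADH 0.06 mM, pyruvate 0.2 mM; 200 mM Tris pH 7.4, EDTA, Tween-20; 5 min RT. Detection: diaphorase 0.133 mg/mL + resazurin 37 µM, fluorescence ex540/em590 at 0 and 20 min; normalized to enzyme-free and DMSO wells.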
RORg inh – inhibitors of mouse ROR gamma transcriptional activity; Drosophila S2 Gal4-RORgamma UAS-luciferase reporter, 20 h; Potency, µM (doses to about 53.6 µM), usual class: inhibitors; actives 5.4% (n = 310,000); further: nearly all actives have a fitted effect of over 60% in size
Target sequence (P51450 whole entry, looked up, the tested form may be a part): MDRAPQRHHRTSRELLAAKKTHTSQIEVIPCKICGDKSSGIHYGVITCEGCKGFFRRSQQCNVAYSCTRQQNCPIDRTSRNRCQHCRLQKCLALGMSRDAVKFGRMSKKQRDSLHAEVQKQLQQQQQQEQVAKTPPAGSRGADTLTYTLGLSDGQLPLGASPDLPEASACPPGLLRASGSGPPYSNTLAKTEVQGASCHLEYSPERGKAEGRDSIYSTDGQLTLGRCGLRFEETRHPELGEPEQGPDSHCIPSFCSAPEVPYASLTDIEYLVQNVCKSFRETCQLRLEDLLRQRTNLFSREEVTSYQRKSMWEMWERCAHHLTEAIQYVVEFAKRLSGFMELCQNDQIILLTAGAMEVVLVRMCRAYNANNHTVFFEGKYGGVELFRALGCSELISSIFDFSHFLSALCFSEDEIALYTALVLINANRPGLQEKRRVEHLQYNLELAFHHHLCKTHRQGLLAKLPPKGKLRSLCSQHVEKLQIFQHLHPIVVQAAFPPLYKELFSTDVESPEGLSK
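Luciferase reporter read in Schneider cells carrying Gal4-RORγ (mouse) and UAS-Photinus luciferase; cells given compound 1 h before 700 uM copper sulfate induction, then incubated 20 h at ambient temperature.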
VP16 counter – counter-screen for ROR gamma inhibitors: Gal4-VP16 reporter; Drosophila S2 Gal4-VP16 UAS-luciferase, luminescence, 20 h; Potency, µM (highest dose often 53.6 µM), actives largely listed as inhibitors; actives 3.5% (n = 310,000); AID 2546;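 further: Gal4-VP16 expression switched on by copper sulfate through the metallothionein promoter; nearly all actives have a fitted effect of over 50% in size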
IL-1B inflam inh – inflammasome signaling inhibition, IL-1 beta readout; THP-1 LPS/ATP IL-1B secretion, AlphaLISA, 16 h; stronger effect = lower value; activity change, % at 57.5 µM; actives 4.7% (n = 360,000); AID 743279; in the data active means activity change below about -50%; inconclusive means mostly about -30% to -49%
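Secreted IL-1B measured by AlphaLISA bead assay after 16 h compound exposure of THP-1 cells; compounds (final up to 57.5 uM) added 1 h before LPS (250 ng/mL) and ATP (1.25 mM) stimulation; lower signal means less secretion.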
Numbers stand for hits. Hits are enriched below; roughly 18% of the tested compounds scored in any of these assays. Unless noted, the call rests on the fitted dose curve; in most records, active means well fitted curve in the direction sought with a large enough effect; inconclusive means small, poorly fitted or top-dose-only effect, or another doubt; inactive means no such curve, though single readings can be large; an effect the other way counts as inactive or inconclusive.

Cc1ccccc1CN1[C@@H](C(C)C)COCCS1(=O)=O was read as DT40 TDP1 CPT inactive, TDP1 cell noCPT inactive, LDHA block inactive and IL-1B inflam inh inactive.
For COc1ccc2c(=O)c(-c3ccc(OC)c(OC)c3)c(C)oc2c1 the results were LDHA block inactive.
Screening CCCCCCSc1cccc(-c2nc3ccc(C)cn3c2NCc2ccccc2)c1 returned DT40 TDP1 CPT 23µM, TDP1 cell noCPT 21µM, LDHA block inactive and IL-1B inflam inh -61.
Screening CC(=O)Nc1scc(C)c1-c1nc2ccccc2s1 returned DT40 TDP1 CPT inactive, TDP1 cell noCPT inactive, LDHA block inactive, RORg inh 1.1µM and VP16 counter 8.9µM.
For O=S(=O)(Nc1nc2ccccc2nc1Nc1ccccc1F)c1cccs1 the results were LDHA block inactive.
`CCOC(=O)C1CCCN(c2c(N3CCN(c4ccccn4)CC3)c(=O)c2=O)C1` (configuration not stated) gave DT40 TDP1 CPT inactive, TDP1 cell noCPT inactive, LDHA block inactive, RORg inh inactive, VP16 counter inactive and IL-1B inflam inh inactive.
COc1ccccc1S(=O)(=O)Cc1ccc(C(=O)NCc2cccs2)o1 was read as DT40 TDP1 CPT inactive, TDP1 cell noCPT inconclusive, LDHA block inactive, RORg inh inactive, VP16 counter inactive and IL-1B inflam inh inactive.
Screening COc1ccc(-c2nnc(C(C)OC(=O)c3[nH]c(C)c(C(C)=O)c3C)o2)cc1 (configuration not stated) returned LDHA block inactive.
For CCn1c(CN2c3ccccc3Sc3ccccc32)n[nH]c1=S the results were DT40 TDP1 CPT inactive, TDP1 cell noCPT inactive, LDHA block inactive, RORg inh 2.82µM, VP16 counter inconclusive and IL-1B inflam inh inactive.
Screening COCCCNc1ncnc2c1c(-c1ccccc1)cn2-c1ccc(C)c(Cl)c1 returned DT40 TDP1 CPT 18.4µM, TDP1 cell noCPT inconclusive and LDHA block inactive.
For CCOC(=O)C(=Cc1c[nH]c2ccc(S(=O)(=O)N(C)C)cc12)C(=O)OCC the results were DT40 TDP1 CPT inconclusive, TDP1 cell noCPT 16µM, LDHA block inactive, RORg inh inconclusive, VP16 counter inactive and IL-1B inflam inh -101.
For Cc1ccc(-c2c[n+](CC(=O)Nc3cc(=O)n(C)c(=O)n3C)c3n2CCC3)cc1 the results were DT40 TDP1 CPT inconclusive, TDP1 cell noCPT 15µM, LDHA block inactive, RORg inh inactive, VP16 counter inactive and IL-1B inflam inh inactive.
`CC(=O)Nc1ccc(S(=O)(=O)Nc2cccc(-c3nc4cc(C)ccc4o3)c2)cc1` gave DT40 TDP1 CPT 20.6µM, TDP1 cell noCPT 20.6µM, LDHA block inactive and IL-1B inflam inh inactive.
Screening COc1ccc(C2CCCN2C(=O)Cn2cccnc2=O)c(OC)c1 (configuration not stated) returned LDHA block inactive.
Cc1ccc(C(C)C)c(OCC(=O)Nc2ccc3oc(C)nc3c2)c1 was read as LDHA block inactive.
For O=C(Nc1nccs1)c1ccc([N+](=O)[O-])cc1 the results were DT40 TDP1 CPT inactive, TDP1 cell noCPT inactive, LDHA block inactive, RORg inh 8.9µM, VP16 counter inactive and IL-1B inflam inh inactive.
For CNC(=O)C1(C)CCN1C(=O)c1ccccc1CCc1ccccc1 (configuration not stated) the results were DT40 TDP1 CPT inactive, TDP1 cell noCPT inactive, LDHA block inactive and IL-1B inflam inh inactive.
For Cc1cc(F)ccc1S(=O)(=O)Nc1ccc2c(c1)CCCN2C(=O)c1cccs1 the results were DT40 TDP1 CPT 21µM, TDP1 cell noCPT 23µM and LDHA block inactive.
